Records with an inconclusive call do not appear. Activity calls are given as the source filed them. Unless noted, calls come from the whole dose curve; as a rule, active = well fitted cell-killing curve with a large enough effect; inconclusive = small, poorly fitted or top-dose-only effect, or effect the other way; inactive = no such curve, though single readings can be large or run the other way.
Assays:
[1] = Quantitative High-Throughput drug screen in 47 multiple myeloma cell lines against the NCATS MIPE library collection: KMS28PE_JCRB cell viability assay (AID 1918983); note: potency is the fitted concentration of half-maximal effect; nearly all actives have a fitted effect of over 35% in size
How it was run: (§1)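 Plated at 500 cells per well, myeloma lines received MIPE 4.0 compounds by pin tool. Following 48 h culture at 37 °C, CellTiter-Glo luminescence gave viability relative to DMSO and media-only controls.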

[2] = Quantitative High-Throughput drug screen in 47 multiple myeloma cell lines against the NCATS MIPE library collection: L363_DSMZ cell viability assay (AID 1918984); note: nearly all actives have a fitted effect of over 40% in size; note: potency is the fitted concentration of half-maximal effect
How it was run: as §1

[3] = Quantitative High-Throughput drug screen in 47 multiple myeloma cell lines against the NCATS MIPE library collection: KMS34_JCRB cell viability assay (AID 1918985); note: potency is the fitted concentration of half-maximal effect; nearly all actives have a fitted effect of over 40% in size
How it was run: as §1

[4] = Quantitative High-Throughput drug screen in 47 multiple myeloma cell lines against the NCATS MIPE library collection: OCIMY7_PLB cell viability assay (AID 1918987); note: potency is the fitted concentration of half-maximal effect; nearly all actives have a fitted effect of over 65% in size
How it was run: as §1

[5] = Quantitative High-Throughput drug screen in 47 multiple myeloma cell lines against the NCATS MIPE library collection: OCIMY5_PLB cell viability assay (AID 1918988); note: potency is the fitted concentration of half-maximal effect; nearly all actives have a fitted effect of over 65% in size
How it was run: as §1

[6] = Quantitative High-Throughput drug screen in 47 multiple myeloma cell lines against the NCATS MIPE library collection: OPM1_PLB cell viability assay (AID 1918989); note: potency is the fitted concentration of half-maximal effect; nearly all actives have a fitted effect of over 40% in size
How it was run: as §1

[7] = Quantitative High-Throughput drug screen in 47 multiple myeloma cell lines against the NCATS MIPE library collection: U266_ATCC cell viability assay (AID 1919864); note: potency is the fitted concentration of half-maximal effect; nearly all actives have a fitted effect of over 35% in size
How it was run: as §1

[8] = Quantitative High-Throughput drug screen in 47 multiple myeloma cell lines against the NCATS MIPE library collection: XG6_PLB cell viability assay (AID 1919865); note: potency is the fitted concentration of half-maximal effect; nearly all actives have a fitted effect of over 40% in size
How it was run: as §1

[9] = Quantitative High-Throughput drug screen in 47 multiple myeloma cell lines against the NCATS MIPE library collection: XG1_PLB cell viability assay (AID 1919866); note: potency is the fitted concentration of half-maximal effect; nearly all actives have a fitted effect of over 35% in size
How it was run: as §1

[10] = Quantitative High-Throughput drug screen in 47 multiple myeloma cell lines against the NCATS MIPE library collection: VP6_DJ cell viability assay (AID 1919867)
How it was run: as §1

[11] = Quantitative High-Throughput drug screen in 47 multiple myeloma cell lines against the NCATS MIPE library collection: UTMC2_PLB cell viability assay (AID 1919868); details: CellTiter-Glo ATP luminescence, 48 h; viability (% of DMSO control): at 45.8 µM (top of the series) unless noted; note: potency is the fitted concentration of half-maximal effect; nearly all actives have a fitted effect of over 55% in size
How it was run: as §1

[12] = Quantitative High-Throughput drug screen in 47 multiple myeloma cell lines against the NCATS MIPE library collection: PE2_PLB cell viability assay (AID 1919869); note: potency is the fitted concentration of half-maximal effect; nearly all actives have a fitted effect of over 35% in size
How it was run: as §1

[13] = Quantitative High-Throughput drug screen in 47 multiple myeloma cell lines against the NCATS MIPE library collection: PCM6_Riken cell viability assay (AID 1919870); note: potency is the fitted concentration of half-maximal effect; nearly all actives have a fitted effect of over 30% in size
How it was run: as §1

[14] = Quantitative High-Throughput drug screen in 47 multiple myeloma cell lines against the NCATS MIPE library collection: OPM2_DSMZ cell viability assay (AID 1919872); note: potency is the fitted concentration of half-maximal effect; nearly all actives have a fitted effect of over 30% in size
How it was run: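 Inhibition of cell viability is measured here. Each line was plated at 500 cells per well, treated with MIPE 4.0 drugs, kept 48 hours at 37C, then assayed for ATP content by CellTiter-Glo luminescence.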

[15] = Quantitative High-Throughput drug screen in 47 multiple myeloma cell lines against the NCATS MIPE library collection: KMS11_JCRBsus cell viability assay (AID 1919873); note: potency is the fitted concentration of half-maximal effect; nearly all actives have a fitted effect of over 50% in size
How it was run: as §1

[16] = Quantitative High-Throughput drug screen in 47 multiple myeloma cell lines against the NCATS MIPE library collection: KMS28BM_JCRB cell viability assay (AID 1919874)
How it was run: as §1

[17] = qHTS drug screen for cell cycle checkpoint inhibitors in PARPi-resistant BRCA-mutant ovarian cancer cell lines. (AID 1963452; calls by dose curve); details: PEO1/OlaR viability, CellTiter-Glo luminescence, 96 h, stronger effect = lower value
How it was run: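 PEO1, PEO4 and PEO1/OlaR ovarian cancer cells, 600 per well, exposed 96 h at 37C to a dilution series. Viability read by CellTiter-Glo luminescence, normalized to DMSO and empty wells; activity summarized as Z-AUC.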

[18] = Quantitative High-Throughput drug screen in 47 multiple myeloma cell lines against the NCATS MIPE library collection: SKMM1_PLB cell viability assay (AID 1919863); details: SKMM1 myeloma viability, CellTiter-Glo ATP, 48 h; viability: stronger effect = lower value
How it was run: as §1

[19] = Quantitative High-Throughput drug screen in 47 multiple myeloma cell lines against the NCATS MIPE library collection: RPMI8226_ATCC cell viability assay (AID 1919871); note: potency is the fitted concentration of half-maximal effect; nearly all actives have a fitted effect of over 30% in size
How it was run: as §1

[20] = qHTS for identification of novel therapeutic agents for treatment of microphthalmiaassociated transcription factor (MiT) renal cell carcinoma (RCC) (AID 1963991; calls by dose curve; note: potency is the fitted concentration of half-maximal effect;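 for z-score: curves scaled with 100% = DMSO viability and 0% = empty wells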); details: CellTiter-Glo, 48 h; for Potency: active = Z-AUC below -0.8 in all three lines; for z-score: stronger effect = lower value
How it was run: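 UOK109/UOK124/UOK145 (TFE3 fusions, three partners); 500 cells/well; MIPE v4.0, 1912 cpds, 11 conc.; 48 h, 37 C; CellTiter-Glo, 15 min RT; lum. Norm.: DMSO 100%, empty 0%.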

[21] = measured here: PEO1 parental Z-AUC
[22] = TFE3-RCC UOK109 viability, measured here: UOK109 Z-AUC
[23] = TFE3-RCC viability, measured here: UOK124 Z-AUC
[24] = TFE3-RCC viability, measured here: UOK145 Z-AUC

C1=CCOCc2cc(ccc2OCCN2CCCC2)Nc2nccc(n2)-c2cccc(c2)OCC1
active: Potency [1] 3.72 µM | Potency [2] 0.743 µM | Potency [3] 2.35 µM | Potency [4] 1.18 µM | Potency [5] 2.35 µM | Potency [6] 3.32 µM | Potency [7] 5.26 µM | Potency [8] 1.87 µM | Potency [9] 2.64 µM | Potency [10] 1.05 µM | Potency [11] 1.48 µM | Potency [12] 1.66 µM | Potency [13] 0.935 µM | Potency [14] 7.43 µM | Potency [15] 1.32 µM | Potency [16] 2.35 µM

Cc1ccc(C(=O)Nc2cccc(C(F)(F)F)c2)cc1-c1ccc2nc(NCCN3CCOCC3)ncc2c1
-0.409: Z-AUC [17, 21]
active: Potency [1] 14.8 µM | Potency [2] 1.05 µM | Potency [3] 9.35 µM | Potency [4] 0.935 µM | Potency [5] 14.8 µM | Potency [6] 7.43 µM | Potency [7] 14.8 µM | Potency [8] 3.32 µM | Potency [9] 4.69 µM | Potency [10] 11.8 µM | Potency [11] 5.9 µM | Potency [12] 4.69 µM | Potency [13] 5.9 µM | Potency [14] 18.7 µM | Potency [15] 2.96 µM | Potency [16] 18.7 µM
inactive: Z-AUC [17] 0.224
-0.0261: Z-AUC ([17]; measured here: PEO4 Z-AUC)

C=CC(=O)Nc1cccc(Oc2nc(Nc3ccc(N4CCN(C)CC4)cc3)ncc2Cl)c1
-0.851: z-score [20, 23]
-2.36: z-score [20, 24]
-2.72: z-score [20, 22]
active: Potency [1] 18.7 µM | Potency [2] 5.26 µM | Potency [3] 9.35 µM | Potency [4] 0.209 µM | Potency [5] 3.32 µM | Potency [6] 1.05 µM | Potency [18] 18.7 µM | Potency [8] 1.18 µM | Potency [9] 13.2 µM | Potency [10] 5.9 µM | Potency [11] 6.62 µM | Potency [12] 5.9 µM | Potency [13] 16.6 µM | Potency [19] 14.8 µM | Potency [14] 11.8 µM | Potency [15] 1.05 µM | Potency ([20]; TFE3-RCC UOK109 viability) 0.833 µM

Cc1ccc(NC(=O)C2(c3ccc4c(c3)OC(F)(F)O4)CC2)nc1-c1cccc(C(=O)O)c1
-1.79: z-score [20, 24]
-2.27: z-score [20, 22]
-1.92: z-score [20, 23]
0.813: Z-AUC [17, 21]
0.515: Z-AUC ([17]; measured here: PEO4 Z-AUC)
active: Potency [1] 0.0418 µM | Potency [2] 0.0296 µM | Potency [3] 0.0935 µM | Potency [4] 0.132 µM | Potency [5] 0.0469 µM | Potency [6] 0.148 µM | Potency [7] 0.0296 µM | Potency [8] 0.0662 µM | Potency [9] 0.0469 µM | Potency [10] 0.0469 µM | Potency [11] 0.0833 µM | Potency [12] 0.105 µM | Potency [13] 0.0332 µM | Potency [19] 0.0935 µM | Potency [14] 0.0743 µM | Potency [15] 0.0469 µM | Potency ([20]; TFE3-RCC UOK109 viability) 0.235 µM
inactive: Z-AUC [17] 0.456

OCc1ccc(-c2ccc(-c3ccc(CO)s3)o2)s1
1.79: Z-AUC [17, 21] | Z-AUC ([17]; measured here: PEO4 Z-AUC)
inactive: Potency [2] | Z-AUC [17] 1.64
active: Potency [1] 29.6 µM | Potency [3] 18.7 µM | Potency [4] 1.87 µM | Potency [5] 16.6 µM | Potency [6] 6.62 µM | Potency [7] 3.32 µM | Potency [8] 16.6 µM | Potency [9] 6.62 µM | Potency [10] 20.9 µM | Potency [11] 16.6 µM | Potency [12] 3.72 µM | Potency [13] 7.43 µM | Potency [19] 23.5 µM | Potency [14] 23.5 µM | Potency [15] 11.8 µM

CC(C)(C)c1cnc(CSc2cnc(NC(=O)C3CCNCC3)s2)o1
-1.2: Z-AUC [17, 21]
active: Potency [1] 0.132 µM | Potency [2] 0.166 µM | Potency [3] 0.296 µM | Potency [4] 2.35 µM | Potency [5] 0.0743 µM | Potency [6] 0.296 µM | Potency [18] 0.264 µM | Potency [7] 0.118 µM | Potency [8] 0.209 µM | Potency [9] 0.296 µM | Potency [10] 0.148 µM | Potency [11] 0.187 µM | Potency [12] 0.296 µM | Potency [13] 0.0833 µM | Potency [14] 0.235 µM | Potency [15] 0.132 µM | Potency [16] 0.148 µM
-0.895: Z-AUC ([17]; measured here: PEO4 Z-AUC)
inactive: Z-AUC [17] -0.758

CN1CCN(c2ccc3nc(-c4c(N)c5c(F)cccc5[nH]c4=O)[nH]c3c2)CC1
inactive: Z-AUC [17] -0.169
-0.682: Z-AUC [17, 21]
active: Potency [1] 26.4 µM | Potency [2] 2.96 µM | Potency [3] 16.6 µM | Potency [4] 3.32 µM | Potency [5] 16.6 µM | Potency [6] 3.72 µM | Potency [18] 18.7 µM | Potency [7] 13.2 µM | Potency [8] 2.09 µM | Potency [9] 3.32 µM | Potency [10] 2.35 µM | Potency [11] 5.9 µM | Potency [12] 5.26 µM | Potency [13] 2.64 µM | Potency [19] 29.6 µM | Potency [15] 10.5 µM | Potency [16] 14.8 µM
-0.379: Z-AUC ([17]; measured here: PEO4 Z-AUC)

CCN(CC)CCCCNc1ncc2cc(-c3cc(OC)cc(OC)c3)c(NC(=O)NC(C)(C)C)nc2n1
1.07: Z-AUC [17, 21]
active: Potency [1] 6.62 µM | Potency [2] 14.8 µM | Potency [3] 33.2 µM | Potency [4] 18.7 µM | Potency [5] 16.6 µM | Potency [6] 14.8 µM | Potency [7] 18.7 µM | Potency [8] 5.9 µM | Potency [9] 8.33 µM | Potency [10] 10.5 µM | Potency [11] 16.6 µM | Potency [12] 20.9 µM | Potency [13] 5.26 µM | Potency [14] 20.9 µM | Potency [15] 23.5 µM
inactive: Z-AUC [17] -1.19
0.00955: Z-AUC ([17]; measured here: PEO4 Z-AUC)
